Assay outcomes from PubChem.
Pf Dd2 growth: qHTS Primary assay for Inhibitors of Plasmodium falciparum Dd2 growth in vitro; P. falciparum Dd2 growth, SYBR Green, 72 h; 120,000 tested, 4.3% active; Potency, µM (doses to about 28.9 µM), hits mostly inhibitors; AID 1347417, 2020; active means well fitted inhibition curve with a large enough effect; further: nearly all actives have a fitted effect of over 65% in size
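Infected erythrocytes (Dd2, 0.3% parasitemia, 2.5% hematocrit final) are added to compound in RPMI-1640/Albumax II medium, grown 72 h at 37C in low oxygen, then lysed with saponin/Triton-X containing SYBR Green and read by fluorescence.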
Numbers stand for hits; 0 = inactive. The entries come from a sample that favours hits as a whole.

SMILES	Pf Dd2 growth
O=C1NC2(CCCN(C(=O)c3ccccc3)C2)Oc2ccccc21 (stereo not drawn)	0
O=C(NCC1CCCN(C(=O)c2cn[nH]c2-n2cnnn2)C1)c1cccs1 (stereo not drawn)	0
CN(Cc1ccc(-c2ccccc2)cc1)Cc1cccc(F)c1	0
Cc1ccc(CN2CCC(N3CC(OCC4CC4)C34CCOCC4)CC2)s1 (stereo not drawn)	10µM
COC(=O)CNC(=O)c1nc(-c2ccc(Cl)cc2)c2ccccn12	0
CC1CCc2nc(NC(=O)COc3ccc(C(C)(C)C)cc3)sc2C1 (stereo not drawn)	0
Cc1c(C)n(Cc2ccc(F)cc2)c2ccc(C(=O)NCc3ccco3)cc12	3.55µM
CS(=O)(=O)c1ccc(CN[C@@H]2CO[C@H](CNC(=O)Nc3ccccc3)[C@H]2O)cc1	0
Cc1nc(C2CCCC2)cc([C@H]2CN3CC[C@H]2C[C@@H]3CNC(=O)CCCC(=O)O)n1	0
Cc1cnc(C2CCOCC2)n1C1CCCNC1 (stereo not drawn)	0
COc1ccc(-n2c(-c3ccc(C)cc3)cc3c2CC(C)(C)CC3=O)c(OC)c1	12.6µM
COCc1cc(C)nc2sc(C(=O)Nc3ccc(OC(F)(F)F)cc3)c(N)c12	3.98µM
COc1cccc(N2C(=O)NC(=NC3CCCCC3)C23CCN(C(=O)c2ccc(C(F)(F)F)cc2)C3)c1 (stereo not drawn)	0
COc1ccc(CN2C(=O)[C@@H]3C[C@@H](CN3C3CCN(C)CC3)Oc3ccccc32)cc1	10µM
CCc1ccc2oc(C(=O)Nc3cccc(Cl)c3C)cc(=O)c2c1	0
O=C(CC1CCN(C(=O)c2ccc(F)c(F)c2)C1)NCc1ccccc1 (stereo not drawn)	0
O=C(CCc1ccccc1)N1CCC[C@H]1c1nc(-c2ccccc2)no1	0
O=C1NC(=NC2CCCC2)C2(CCCN(Cc3ccc(F)cc3)C2)N1c1cc(F)cc(F)c1 (stereo not drawn)	7.9µM
Cc1ccc(Cn2c(=O)n(Cc3ccco3)c(=O)c3sc4ccccc4c32)cc1	0
O=C(Cc1ccc2c(c1)OCO2)N1CCNc2cnc(Nc3cccc(F)c3)nc2C1	0
CCc1cc(=O)n(CC(=O)Nc2ccc(F)c(Cl)c2)c(N2CCOCC2)n1	0
COc1cc2c(cc1OCc1ccccc1)NC(=O)C21CCN(Cc2c(C)noc2C)CC1	0
COc1ccccc1Oc1ncccc1CNC(=O)c1ccc(CO)o1	0
Cc1nc(-c2ccccc2)cc([C@H]2CN3CC[C@H]2C[C@@H]3CNC(=O)C2CC2)n1	0
Cc1cccc(N2Cc3c(NCc4ccc5c(c4)OCO5)ncnc3N(C)CC2=O)c1	0
SMILES	Pf Dd2 growth
O=C(OCc1ccccc1)N1CCC2(CC1)C(=O)NN=C2c1cccnc1	0
CCc1nc(-c2c3n(c(=O)n(Cc4ccc(OC)cc4)c2=O)CCCC3)no1	0
CC(C)C(=O)NCC(c1ccc2c(c1)OCO2)N1CCN(c2ccccc2)CC1 (stereo not drawn)	0
COc1cccc(NC(=O)CC2Nc3cc(C)c(C)cc3NC2=O)c1 (stereo not drawn)	2.24µM
N#Cc1ccc(CN2CCC3(CC2)OCCN(CCc2ccccc2)C3=O)cc1	0
c1cncc(-c2nc3ccncc3[nH]2)c1	0
Cc1ccoc1C(=O)N[C@@H]1CN(c2ncccn2)C[C@H]1CO	0
COc1nccc(N2CCC(CC(=O)N3CCN(CCC#N)CC3)CC2)n1	0
COCC(=O)NC1CCC12CCN(C(=O)c1ccoc1)CC2 (stereo not drawn)	0
O=C(CCc1c[nH]c2ccccc12)N1[C@H]2CC[C@@H]1c1cnc(-c3ccccc3)nc1C2	0
CC[C@H]1CN2CC[C@H]1C[C@@H]2COC(=O)Nc1ccccc1	0
CC(C)C(=O)NC1CCN(C(=O)N2CC3CC(C2)[C@H]2CCCC(=O)N2C3)CC1 (stereo partly drawn)	0
NC(=O)c1cc[nH]c1C1CCCN(C(=O)NC2CCCCC2)C1 (stereo not drawn)	0
CCc1cccc(NC(=O)N2CCC(OC3CCN(S(C)(=O)=O)CC3)CC2)c1	0
CSc1ccc(-c2cccc(CN)c2)cc1	10µM
O=C(O)C1=NOC2CN([S+](=O)([O-])c3cccs3)CC12 (stereo not drawn)	0
COc1ccccc1NC(=O)c1sc2nc(C)c(C(=O)Nc3ccc(C)cc3C)c(-c3ccccc3Cl)c2c1N	5.6µM
COCCN1C(=O)CS(=O)(=O)C12CCN(C(=O)Cc1ccccc1C)CC2	0
CCCCN1C(=O)c2ccccc2C(C(=O)Nc2nc(C)cs2)C12CCCC2 (stereo not drawn)	5.01µM
CN1CC(=O)N(c2ccccc2F)Cc2c(NCc3ccc4c(c3)OCO4)ncnc21	0
O=C1CN=C(c2ccccc2)c2cc(Cl)ccc2N1Cc1ccc(Cl)cc1	8.9µM
COc1ccc(S(N)(=O)=O)cc1C(=O)N1CCC2(CN(C)C(=O)O2)C1 (stereo not drawn)	0
CCOC(=O)c1cccc(NC(=O)c2ccc3nc(C(C)C)oc3c2)c1	0
